Screens from PubChem.
Shown is part of a subset that was picked to be rich in hits.
Pf Dd2 growth: qHTS Primary assay for Inhibitors of Plasmodium falciparum Dd2 growth in vitro; 120,000 tested, 4.3% active; P. falciparum Dd2 growth, SYBR Green, 72 h; Potency, µM (series often up to 28.9 µM), actives largely listed as inhibitors; active means well fitted inhibition curve with a large enough effect; further: nearly all actives have a fitted effect of over 65% in size
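Readout: SYBR Green fluorescence, 485 nm excitation, 535 nm emission, after ~16 h lysis at 37C. Before that, Dd2-infected red cells (2.5% hematocrit) grew 72 h with compound, 29 uM top final concentration.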
Large screens that a line does not name were inactive.

COc1cccc(CNC[C@H]2O[C@H](Cc3cc(CN4CCOCC4)on3)CC[C@@H]2O)c1	none
Cc1ccc(C)c(NC(=O)CSc2nc(-c3ccccc3Cl)nc3c2Cc2c(CO)cnc(C)c2O3)c1	none
O=C(c1ccc(F)cc1)N1CCC2(CC1)CC(c1cccc(C(F)(F)F)c1)=NO2	none
Cc1ncccc1C(=O)N1CCCCCCNC(=O)[C@@H]2CCCC[C@@H]21	none
O=C(Nc1cccnc1)N1CCOC[C@H](Oc2ccccc2)C1	none
Cc1cc(C)c(CNC(=O)c2nc(-c3cnn(C)c3)cc3c2ccn3C)c(=O)[nH]1	none
COc1ccc(-c2c3c(nc4sc(C(=O)Nc5ccc(F)cc5)c(N)c24)CC(C)(C)CC3=O)cc1	Pf Dd2 growth 0.56µM
COc1ccc(NC(=O)C2(C)CCCc3cnc(Nc4cccnc4)nc32)cc1 (configuration not stated)	none
COc1cccc(-c2ncc(CNC(=O)C3NCCc4[nH]cnc43)s2)c1 (configuration not stated)	none
COc1cccc(-c2cc3c(=O)n(CCNC(=O)C(C)Oc4ccccc4)ccn3n2)c1 (configuration not stated)	none
Cc1ccc(C(=O)N2C[C@@H](F)C[C@H]2C(=O)N2CCOCC2)cc1	none
CC1CCCN(Cc2nc3c(c(=O)n(C)c(=O)n3C)n2Cc2ccc(Cl)cc2)C1 (configuration not stated)	none
Cc1ccc2c(c1)c1c(c(=O)n(Cc3ccccc3)c(=O)n1Cc1cccc(C(F)(F)F)c1)n2C	none
COc1ccc(-c2cnc(NC(=O)Cc3ccccc3)c3c2CCO3)cn1	none
CN1C(=O)C(CC(=O)NCC2CCN(Cc3cccc(F)c3)CC2)=C2CCCCC21 (configuration not stated)	none
CC(C)c1noc(-c2cn(C3CCN(C(=O)c4cccc(OC(F)(F)F)c4)C3)nn2)n1 (configuration not stated)	none
Cc1[nH]c2ccccc2c1CC(=O)N1CC[C@@](O)(C2CCOCC2)[C@H](C)C1	none
O=S(=O)(N[C@@H]1CCOC[C@H]1O)c1ccc(Oc2ccccc2)cc1	none
CC(C)(C)OC(=O)N1CCC(c2c(C(=O)NCc3ccco3)cnn2-c2ccccc2)CC1	Pf Dd2 growth 10µM
Cc1ccc(CCNC(=O)c2cc3sccc3n2Cc2ccc(C)cc2)cc1	none
COc1cccc(-c2cn3c(n2)sc2cc(C(=O)NC4CCCCC4)ccc23)c1	none
CCCN(CC1CCOC1)C(=O)Nc1cccc(C(F)(F)F)c1 (configuration not stated)	none
COc1ccc2c(CNCCc3ccco3)c(C(=O)O)n(Cc3ccccc3)c2c1	none
CCC(C)NC(=O)C(NC(=O)c1ccc(C)cc1)C1CCN(C(=O)c2cccc(F)c2)CC1 (configuration not stated)	Pf Dd2 growth 10µM
Cc1nc(N2CCC(C(=O)NC3CCC(C)CC3)CC2)cc(C(F)(F)F)n1 (configuration not stated)	none
Cc1ccc2c(c1)CCCN2C(=O)CN1CCn2nc(CO)cc2C1	none
Cc1ccc(OCC(=O)N2CCC(Cc3nc(-c4ccccc4)no3)CC2)cc1	none
O=C(c1ccc2nccn2c1)N1CCC(c2ccccc2F)C1 (configuration not stated)	none
COc1ccc(C(=O)N2CCOCC3(CN(Cc4ccccc4)C3)C2)c(OC)n1	Pf Dd2 growth 0.89µM
COCCn1c(C)cnc1CC1CCCN(C(=O)C2(c3ccc(OC)cc3)CC2)C1 (configuration not stated)	none
Cc1noc(C)c1-c1cc2cc(C(C)C)oc2c(-c2cccc(CO)c2)n1	none
COc1ccc(-c2csc3ncnc(Nc4ccc(OC)cc4OC)c23)cc1	none
CN(C)c1ccc(C(=O)N2CCCC(COc3ccccc3C(=O)N3CCCC3)C2)cc1 (configuration not stated)	Pf Dd2 growth 6.3µM
CN(C)[C@@H]1[C@@H](NS(=O)(=O)c2cccc3c2OCCO3)[C@H]2CCO[C@H]21	none
COc1ccc2[nH]cc(CCNC(=O)c3cnn(-c4ccccc4Cl)c3C3CCN(C(=O)OC(C)(C)C)CC3)c2c1	Pf Dd2 growth 5.62µM
O=C(c1cc(-c2ccc(Cl)cc2)n[nH]1)N1CCN(S(=O)(=O)c2ccc(Br)s2)CC1	none
CCc1nn2c(=O)cc(COC(=O)c3ccccc3NC(=O)COc3ccccc3C)nc2s1	none
CN(c1ccccc1)c1ccc2nnc(-c3cc(C(=O)NCCc4ccccc4)ccn3)n2n1	Pf Dd2 growth 8.9µM
COCc1nc(NCCc2nc3ccccc3s2)cc(C2CC(N)C2)n1 (configuration not stated)	none
CNC(=O)[C@@H]1CN(C(=O)c2ccc(C(C)(C)C)cc2)C[C@H]1CO	none
CCOC(=O)c1cccc(NC(=O)CCc2nc3cccnc3n2-c2ccccc2)c1	none
CCn1cc(S(=O)(=O)N2CC(COC)C3(CCNCC3)C2)cn1 (configuration not stated)	none
CC1=C[C@@H](CNC(=O)NC(C)C)[C@H](C(C)C)C[C@H]1CC(=O)NCc1ccccn1	none
Cc1cc(C)c(C(=O)N(CC2CCN(C3Cc4ccccc4C3)CC2)CC2CCCO2)o1 (configuration not stated)	none
CC(C)c1nc2c(c(-c3ccc(O)cc3)n1)CN(C(=O)c1ccccc1F)CC2	none
COc1cccc(CN2CCOc3ccc(C(=O)NCc4ccc(C)cc4)cc3C2)n1	none
COc1cccc(C(=O)Nc2cccc(-c3nnc4n3CCCC4)c2)c1	Pf Dd2 growth 5.6µM
Cc1ccc(NC(=O)c2sc3nc(-c4ccc(F)cc4)ccc3c2N)cc1F	none
Cc1ccn2c(Nc3ccc4c(c3)OCCO4)c(-c3ccccc3O)nc2c1	Pf Dd2 growth 11µM
CC[C@H]1CN(C(=O)Nc2cccc(OC)c2)CC[C@H]1CC(=O)NCc1ccccc1	Pf Dd2 growth 12.6µM
COc1cc2c(cc1OC)C(COc1ccc3c(C)cc(=O)oc3c1)N(C(=O)c1ccc(C)cc1)CC2 (configuration not stated)	Pf Dd2 growth 11µM
COc1ccc(NC(=O)C(C(C)C)N2Cc3ccccc3C2=O)cc1 (configuration not stated)	none
COc1coc(CN2CCCC(CCc3ccccc3F)C2)cc1=O (configuration not stated)	none
CC1(C)NC(=O)N(CC(=O)N2CCc3nc(-c4cccnc4)[nH]c3C2)C1=O	none
CN(C)Cc1cn2c(=O)n(C)cc(-c3ccc(F)c(Cl)c3)c2n1	Pf Dd2 growth 2.5µM
COc1cc(F)ccc1-c1nc(-c2c(C)noc2C)cc2c1cc(C)n2C	none
Cn1ccc2c(C(=O)NCc3cccnc3)nc(-c3cccnc3)cc21	none
Cc1nc(CCN(C)C(=O)c2ccc3nc(Cc4ccccc4F)oc3c2)no1	none
COc1ccccc1C1CNC(=O)c2nc(CCN3CCC(C)CC3)[nH]c2C1 (configuration not stated)	none
Cc1nc2ccc(S(=O)(=O)NC(C(=O)N3CCN(c4cccc(Cl)c4)CC3)C(C)C)cc2s1 (configuration not stated)	none
COc1ccc(-c2nn(C)c3sc(C(=O)N4CCN(c5cccc(Cl)c5)CC4)cc23)cc1OC	none
Cn1cc(C2CCN(C(=O)c3sc(Cl)c(Cl)c3Cl)CC2)c2ccccc21	Pf Dd2 growth 7.9µM
O=C(Cn1c(=O)n(-c2ccccc2)c(=O)c2sc3ccccc3c21)N1CCCC1	none
O=C(NC1CCCC1)c1ccc2c(c1)N(Cc1ccc(F)cc1)C(=O)c1ccccc1S2	none
Cc1cccc(CCNC(=O)CCc2c(C)nc3c(c(C)nn3-c3ccccc3)c2C)c1	none
Cc1ccc(C(=O)NC2CCN(c3cc(C(F)(F)F)nc(C)n3)CC2)cc1	none
